What was measured:
[1] = biological target: T1, Aspartate--tRNA(Asp/Asn) ligase (Mycobacterium tuberculosis (strain ATCC 25618 / H37Rv)) (UniProt P9WFW3); experiment: Assay for Asp RNA synthetase-1 from Mycobacterium tuberculosis; type: functional; set-up: scale not given: direction of the effect not stated beside the values; details: 30 µM; also: in the data most compounds retested in dose-response had high values
T1 sequence (whole entry): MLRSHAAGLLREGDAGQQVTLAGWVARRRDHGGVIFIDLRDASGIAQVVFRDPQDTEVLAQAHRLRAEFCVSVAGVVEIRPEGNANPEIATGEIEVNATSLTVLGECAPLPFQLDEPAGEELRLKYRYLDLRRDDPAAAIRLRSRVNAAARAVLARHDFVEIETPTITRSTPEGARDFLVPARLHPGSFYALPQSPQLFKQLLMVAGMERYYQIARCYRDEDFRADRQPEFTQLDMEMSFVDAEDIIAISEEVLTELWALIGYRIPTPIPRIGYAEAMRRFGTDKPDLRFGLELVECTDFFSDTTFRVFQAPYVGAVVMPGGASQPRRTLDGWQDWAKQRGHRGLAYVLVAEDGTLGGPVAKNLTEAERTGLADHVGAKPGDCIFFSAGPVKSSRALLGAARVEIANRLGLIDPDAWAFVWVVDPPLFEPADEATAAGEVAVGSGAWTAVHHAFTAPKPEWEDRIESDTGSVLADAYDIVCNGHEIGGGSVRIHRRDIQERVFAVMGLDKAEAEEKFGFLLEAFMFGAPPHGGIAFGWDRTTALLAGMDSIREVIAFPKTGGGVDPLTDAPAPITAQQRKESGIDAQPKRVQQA

[2] = biological target: Shiga toxin 2 (Escherichia coli O157:H7) (UniProt P09385+P09386); experiment: E. coli 0.157:H7 Shiga Toxin SOP - stx2 screening assay; type: functional; set-up: scale not given: direction of the effect not stated beside the values; details: 30 µM

SMILES | Percent Effect [1] | Percent Effect [2]
N#CCCN(C(=O)CN1CCCC1Cc1ccccc1)c1ccccc1 (stereo not given) | 2.91% | 27.4%
CC(C)(C)c1ccc(C2(C(=O)NCCCS(C)(=O)=O)CC2)cc1 | 8.98% | -49.3%
CC(C)NC(=O)N1CCN(Cc2ccccn2)CC2(CC(=O)N(C)C2)C1 (stereo not given) | -0.228% | -14.2%
CC(=O)N1CCN([C@@H]2CC[C@@H](NC(=O)c3cncc(C)c3)[C@H]2O)CC1 | -1.5% | -14%
Cc1nc(C)n(C2CCCN(C(=O)c3cnc[nH]3)C2)n1 (stereo not given) | -5.96% | 9.84%
Cc1cnn(CC2CCCCN2Cc2nnc(C3CC3)n2C)c1 (stereo not given) | -3.3% | 1.19%
CN(C)C(CNC(=O)c1cccc(-n2cnnn2)c1)c1ccccc1Cl (stereo not given) | 3.08% | -14.9%
O=C(Cc1cccnc1)N1CCC(OCc2ccccc2)CC1 | -3.5% | 7.67%
CCCOc1ccc(CNC2CCCc3c2cnn3CC)cc1OC (stereo not given) | -1.51% | -22.9%
O=C(CCN1CCCN(c2nccs2)CC1)Nc1ccccc1 | -1.81% | -52.2%
Cn1ccc(C(=O)N2CCCC(n3cncn3)C2)cc1=O (stereo not given) | -4.15% | -5.76%
Cc1cc2c(=O)n3c(nc2s1)CCN(C(=O)c1scnc1C)CC3 | -1.56% | 0.428%
c1cnc(-c2nc(CN3CCCC(Cn4cncn4)C3)cs2)nc1 (stereo not given) | -1.55% | 20.5%
Cc1ccc(-c2ncc(C(=O)NCCNc3ncccn3)s2)c(C)c1 | 7.92% | -13.5%
Cc1cc(CN2CCN(C(=O)NCc3ccc(C)s3)CC2)no1 | -8.25% | 0.0703%
O=C(c1cc[nH]n1)N1CCC(Nc2cccnn2)CC1 | -8.36% | -20.2%
COCC1CN(Cc2cc(C)on2)Cc2cn(C)nc21 (stereo not given) | 1.83% | -2.41%
O=C(Nc1ccccn1)C1CC(=O)N(Cc2ccccn2)C1 (stereo not given) | 2.43% | -18.5%
O=C1CC(c2ccc(C(=O)O)cc2)c2ncn(-c3cccc(F)c3)c2N1 (stereo not given) | 7.81% | -17.3%
O=C(c1ccc(F)cc1F)N1C[C@@H](O)[C@H](N2CCOCC2)C1 | 4.46% | -20.4%
O=C(N1CCCCC1)N1CCN(CC(O)c2ccc(F)cc2)CC1 (stereo not given) | -2.17% | 31.9%
COc1cccc(S(=O)(=O)NC(=O)COc2c(C)cccc2C)c1 | -3% | 6.76%
Cc1nc(CN(C)C(=O)Nc2cnn(CC3CCCO3)c2)cs1 (stereo not given) | 2.17% | -5.02%
Cn1nc(C2CCN(C(=O)Cc3cccc(F)c3)CC2)c2cccnc21 | -2.81% | -7.51%
CC1c2ncc(Cn3cncn3)n2CCN1C1CCOCC1 (stereo not given) | 2.5% | -1.95%

SMILES | Percent Effect [1] | Percent Effect [2]
Cc1ccc(S(=O)(=O)N2CSCC2C(=O)N(C)C2CC2)cc1Cl (stereo not given) | 3.03% | 19.2%
O=C(Nc1nc2c(s1)CCC2)c1cccnc1N1CCOCC1 | -4.4% | -10.3%
COCC1CCN(c2cc(C3CN(C)CCO3)nc(C)n2)CC1 (stereo not given) | -1.84% | -3.4%
CCOC(=O)CCC(=O)NC(C)c1ccc(NC(=O)CC)cc1 (stereo not given) | -8.03% | -0.224%
CC(C)c1nccn1C1CCCN(C(=O)c2cccc3c2OCO3)C1 (stereo not given) | 0.582% | -1.21%
CC(NC(=O)NCc1ccc(Cl)cc1)c1ccccn1 (stereo not given) | 0.364% | -27.4%
COCCc1ncc(CN2CCC(Oc3ccccc3C)CC2)cn1 | 1.13% | 1.32%
COc1ccc(C(=O)N2CC[C@H](CO)[C@H](O)C2)c(C)c1 | -1.53% | 9.86%
Cc1cc(N2CCN(CCO)CC2)nc(-c2ccncc2)n1 | 1.26% | -27.4%
Cc1nsc(NC(=O)N2CCC(C(C)(C)O)CC2)n1 | 0.0141% | -27.4%
CCO[C@@H]1CO[C@@]2(CCCN(Cc3scnc3C)C2)C1 | -7.13% | -25%
COc1c(CNCCNC(=O)c2ccco2)c(C)nn1C | -2.68% | 14.7%
Cc1cnn(CC2CCCN2CC(=O)Nc2nc(C)cs2)c1 (stereo not given) | 1.62% | -8.49%
CC(C)(C)c1n[nH]cc1CN1CCc2nc3ccsc3c(=O)n2CC1 | -0.849% | 12.6%
COc1ncc(-c2nccn2CCN(C)C)cn1 | -0.836% | -6.87%
Cc1noc(C)c1C(=O)N1CCCC1c1c(C)nn(C)c1Cl (stereo not given) | -3.2% | -9.41%
O=C(NCC1CCOCC1)[C@@H]1C[C@@H]2CCN(Cc3ccco3)C[C@H]2O1 | 0.32% | 4.1%
COc1cccc(CC2CN(C3CCN(C(C)=O)CC3)CCO2)c1 (stereo not given) | -4.28% | -26%
Cn1ccc(C(=O)N2CCC(Cc3cccc4cccnc34)C2)n1 (stereo not given) | -7.19% | 15.7%
COc1ccc(C(CO)NC(=O)Nc2cccnc2)cc1 (stereo not given) | -1.35% | -19.2%
Cc1cnn(CC2CN(CC(=O)Nc3sccc3C#N)CCO2)c1 (stereo not given) | -2.83% | 27.5%
CC(=O)NCCC1CCCCN1S(=O)(=O)c1cccc(C#N)c1 (stereo not given) | -1.28% | -30%
CC(NC(=O)Cc1cccs1)c1nnc2n1CCCCC2 (stereo not given) | -4.69% | 5.32%
CCSCCC(=O)NS(=O)(=O)c1ccc2c(c1)OCCO2 | -0.722% | -25.1%
Cc1cnn(C2CN(Cc3nc(-c4ccco4)no3)C2)c1 | -7.28% | 10.9%

Reference: ChEMBL document CHEMBL3988442, “University of Dundee, Small-Polar-MMV Screening Library” (2021)
